Source: PubChem BioAssay (NCI)
About 83,000 compounds went through this panel and 20% of them were active in at least one assay; those are over-represented in the sample as a whole.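 Compound tested at a single concentration for 48 hours in 96-well plates; a percent growth value below 10 was scored as active.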 The source made the active and inactive calls.

How the values were obtained:
Test in all cases: NCI-60 one-dose screen, 48 h (100 = growth as untreated, 0 = no growth, -100 = all killed)
Conditions in all cases: 10 µM unless noted
T-47D breast = test system: T-47D breast
BT-549 breast = test system: BT-549 breast
MDA-MB-435 melanoma = test system: MDA-MB-435 melanoma
SW-620 colon = test system: SW-620 colon
MCF7 breast = test system: MCF7 breast
HCT-116 colon = test system: HCT-116 colon
HCC-2998 colon = test system: HCC-2998 colon
KM12 colon = test system: KM12 colon

Measured: growth

CSc1ncccc1C(=O)OCC(=O)Nc1oc(C)c2c(C)n[nH]c(=O)c12
inactive: T-47D breast 103% | BT-549 breast 99.1% | MDA-MB-435 melanoma 107% | SW-620 colon 105% | MCF7 breast 84% | HCT-116 colon 109% | HCC-2998 colon 113% | KM12 colon 103%

CCCCCCCCCCCCCCCCCCOc1ccccc1CCCOP(=O)(O)OCC[N+](C)(C)C
inactive: T-47D breast 87.8% | BT-549 breast 77.4% | MDA-MB-435 melanoma 91.6% | SW-620 colon 69.2% | MCF7 breast 60.5% | HCT-116 colon 44.9% | HCC-2998 colon 50.9% | KM12 colon 13.2%

CCCCCCNC(=O)Oc1ccc(/C(=C(\C)c2ccc(OC)cc2)c2ccc(OCCN3CCCCC3)cc2)cc1
inactive: T-47D breast 48% | BT-549 breast 70.4% | MDA-MB-435 melanoma 66.7% | SW-620 colon 55.3% | MCF7 breast 22.7% | HCT-116 colon 34.5% | HCC-2998 colon 80.6% | KM12 colon 43.5%

COC1=C(C)C(=O)c2c(c(CCCl)c3n2CCC3OC(C)=O)C1=O (stereo not drawn)
inactive: T-47D breast 60.6%
active: BT-549 breast -48.2% | MDA-MB-435 melanoma -58% | SW-620 colon 3.87% | MCF7 breast -39.9% | HCT-116 colon -19.7% | HCC-2998 colon -48.1% | KM12 colon -18.6%

NCCNc1nc2ccccc2c2c(=O)c3cc(F)ccc3sc12
active: SW-620 colon -29.1% | HCC-2998 colon 4.32%
inactive: T-47D breast 88.7% | BT-549 breast 92.5% | MDA-MB-435 melanoma 58.6% | MCF7 breast 52.6% | HCT-116 colon 22% | KM12 colon 34.5%

CCOC(=O)CC1C(COC(=O)NC)OC(n2cnc3c(NC(=O)Nc4ccccc4)ncnc32)C1O[Si](C)(C)C(C)(C)C (stereo not drawn)
active: HCC-2998 colon -8.59%
inactive: T-47D breast 29.1% | BT-549 breast 64.5% | MDA-MB-435 melanoma 49.3% | SW-620 colon 72.2% | MCF7 breast 11.7% | HCT-116 colon 17.1% | KM12 colon 31.2%

COc1cccc(-c2nn(-c3ccccc3)cc2-c2ccnc(N3CCOCC3)c2)c1
inactive: T-47D breast 51.7% | BT-549 breast 87.9% | MDA-MB-435 melanoma 98.9% | SW-620 colon 105% | MCF7 breast 87% | HCT-116 colon 79.8% | HCC-2998 colon 93.8% | KM12 colon 86.1%

CCCCCCN1C(=O)/C(=c2\sc3n(c2=O)C2C(NN=3)N(CC)C(=O)N2CC)c2ccccc21 (stereo not drawn)
active: MDA-MB-435 melanoma -49.2% | SW-620 colon -38.3% | MCF7 breast -10.4% | HCT-116 colon -37.3%
inactive: T-47D breast 16.2% | BT-549 breast 41.3% | HCC-2998 colon 83.5% | KM12 colon 16.6%

COc1ccc(C2CC(c3ccc(Nc4ccnc5cc(Cl)ccc45)cc3)=NN2C=O)cc1 (stereo not drawn)
inactive: T-47D breast 51.1% | BT-549 breast 63.7% | SW-620 colon 70.9% | MCF7 breast 40.3% | HCT-116 colon 55.7% | HCC-2998 colon 57.8% | KM12 colon 66.2%
active: MDA-MB-435 melanoma -3.72%

Cc1ccc(C2CC(c3ccc(Nc4ccnc5cc(Cl)ccc45)cc3)=NN2C=O)cc1 (stereo not drawn)
inactive: T-47D breast 38.3% | BT-549 breast 56.8% | MDA-MB-435 melanoma 16.3% | SW-620 colon 68% | MCF7 breast 35.2% | HCT-116 colon 57.6% | HCC-2998 colon 53.2% | KM12 colon 50.2%

CN1CCN(c2ccc(-c3cc4c(Nc5ccc(F)c(Cl)c5)ncnn4c3)cn2)CC1
active: HCT-116 colon 1.89%
inactive: T-47D breast 96.2% | BT-549 breast 105% | MDA-MB-435 melanoma 96.1% | SW-620 colon 40.4% | MCF7 breast 77.4% | HCC-2998 colon 98.6% | KM12 colon 93.7%

CCC(C)(c1cc(C(C)(C)C)c(O)c(C(C)(C)C)c1)c1cc(C(C)(C)C)c(O)c(C(C)(C)C)c1
inactive: T-47D breast 84.2% | BT-549 breast 104% | MDA-MB-435 melanoma 105% | SW-620 colon 102% | MCF7 breast 92.5% | HCT-116 colon 99.2% | HCC-2998 colon 110% | KM12 colon 100%

Cc1ccc(-c2nn(C)c(=O)c3noc(-c4ccc(C)cc4)c23)cc1
inactive: T-47D breast 24.2% | BT-549 breast 30.8% | SW-620 colon 21.1% | MCF7 breast 30% | HCT-116 colon 37.5% | HCC-2998 colon 70.8% | KM12 colon 35.9%
active: MDA-MB-435 melanoma -5.41%

COc1ccc(-c2nc3sc(-c4ccc(Cl)cc4)cn3n2)cc1
active: HCT-116 colon -16.3%
inactive: T-47D breast 54.9% | BT-549 breast 97.6% | MDA-MB-435 melanoma 75% | SW-620 colon 59.6% | MCF7 breast 48.9% | HCC-2998 colon 78.6% | KM12 colon 54.7%

Cc1ccc2sc3c(NCCCN)nc4ccccc4c3c(=O)c2c1
active: MDA-MB-435 melanoma -71.7% | SW-620 colon -79.7% | MCF7 breast -21.2% | HCT-116 colon -53.2% | HCC-2998 colon -86.1% | KM12 colon -74.6%
inactive: T-47D breast 54.6% | BT-549 breast 96.8%

CCOC(=O)/C=C1\S/C(=N\Nc2ccc([N+](=O)[O-])cc2[N+](=O)[O-])N(Cc2ccccc2)C1=O
inactive: T-47D breast 56% | BT-549 breast 109% | MDA-MB-435 melanoma 98.2% | SW-620 colon 70.9% | MCF7 breast 72.8% | HCT-116 colon 75.3% | HCC-2998 colon 93% | KM12 colon 97.5%

C#Cc1cccc(NC(=O)Nc2ccccc2NC(=O)CCl)c1
active: T-47D breast 1.49% [8.25 µM] | BT-549 breast -27% [8.25 µM] | MDA-MB-435 melanoma -68.7% [8.25 µM] | SW-620 colon -5.75% [8.25 µM] | MCF7 breast 0.96% [8.25 µM] | HCT-116 colon 0.401% [8.25 µM] | HCC-2998 colon -29.4% [8.25 µM] | KM12 colon -37.6% [8.25 µM]

Cc1ccc(-c2nc(N3CCN(CC(=O)Nc4ccc(Cl)cc4)CC3)c3ccccc3n2)cc1
inactive: T-47D breast 80.2% | BT-549 breast 102% | MDA-MB-435 melanoma 96.4% | SW-620 colon 97.5% | MCF7 breast 77.5% | HCT-116 colon 89.9% | HCC-2998 colon 82.4% | KM12 colon 92.4%

CC1(C)C2CC1C1(/C=N/NC(N)=S)C(C2)C(C#N)(C#N)C1(C#N)C#N (stereo not drawn)
inactive: T-47D breast 64.1% | BT-549 breast 96.3% | MDA-MB-435 melanoma 88.6% | SW-620 colon 50% | MCF7 breast 59.2% | HCT-116 colon 40.7% | HCC-2998 colon 94.1% | KM12 colon 95.7%

NCCOc1ncccc1/C=C1\c2ccccc2-c2ccc(C(F)F)cc21
inactive: T-47D breast 51.5% | BT-549 breast 87.3% | MDA-MB-435 melanoma 82.3% | SW-620 colon 38.4% | MCF7 breast 21.6% | HCT-116 colon 42.1% | HCC-2998 colon 24.2% | KM12 colon 78.8%

COc1ccc(C(=O)C[C@]2(O)C(=O)Nc3c(Cl)ccc(Cl)c32)cc1
active: MDA-MB-435 melanoma -40.9%
inactive: T-47D breast 29.9% | BT-549 breast 49.8% | SW-620 colon 21.4% | MCF7 breast 19.7% | HCT-116 colon 17% | HCC-2998 colon 23.1% | KM12 colon 47.6%

Cc1cc(N2CCCC2)nc(N(CCCNc2ccnc3cc(Cl)ccc23)Cc2ccccn2)n1
inactive: T-47D breast 68.6% | BT-549 breast 64.9% | MDA-MB-435 melanoma 19.1% | SW-620 colon 44.5% | MCF7 breast 47.3% | HCT-116 colon 16.3% | HCC-2998 colon 79.5% | KM12 colon 63.8%

CCN(CC)c1ccc(C2=NN(C(C)=O)C(c3cc(OC)c(OC)c(OC)c3)C2)cc1 (stereo not drawn)
inactive: T-47D breast 47.2% | SW-620 colon 22.3% | MCF7 breast 27%
active: BT-549 breast -36.3% | MDA-MB-435 melanoma -53% | HCT-116 colon 6.95% | HCC-2998 colon -6.47% | KM12 colon -17%

Cc1cc(O)c(C2=NN(c3ccc(S(N)(=O)=O)cc3)C(c3ccccc3O)C2)cc1Cl (stereo not drawn)
inactive: T-47D breast 21.6% | BT-549 breast 99.7% | MDA-MB-435 melanoma 10%
active: SW-620 colon -0.676% | MCF7 breast 7.94% | HCT-116 colon -92.9% | HCC-2998 colon -75% | KM12 colon -60.4%

COc1ccc(C(=O)C(C)C)c2ccccc12
inactive: T-47D breast 92.2% | BT-549 breast 113% | MDA-MB-435 melanoma 97.9% | SW-620 colon 95.2% | MCF7 breast 107% | HCT-116 colon 101% | HCC-2998 colon 107% | KM12 colon 101%

O=[N+]([O-])c1ccc(Cl)c(-c2cc(CCCCO)on2)c1
inactive: T-47D breast 88.8% | BT-549 breast 99.7% | MDA-MB-435 melanoma 103% | SW-620 colon 104% | MCF7 breast 100% | HCT-116 colon 105% | HCC-2998 colon 108% | KM12 colon 104%
